According to PubChem BioAssay (EPA / NIEHS):
Several values for one entry are separate records, joined by “and”; a condition that tells them apart may be missing. Equal values may be shown once. More than one record can exist for a structure, and the calls need not agree. Activity calls are given as the source filed them. How the source made its calls: active means hit-call score of the fitted dose curve at least 0.9, where 1 is the maximum; inactive means score below 0.9.

read-out: Intercellular Adhesion Molecule 1 (ICAM1), ICAM1 (gene 3383); experiment: BSK_BF4T_ICAM1: BioMAP Diversity Plus: BF4T Assay for Intercellular Adhesion Molecule 1 (ICAM1) Biomarker Activity (AID 2284260); settings: primary human bronchial epithelial cells with fibroblasts
Procedure, shortened: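 ICAM-1 levels measured by ELISA after 24 h chemical treatment of bronchial epithelial cell/dermal fibroblast co-cultures, read against DMSO baseline. Overt cytotoxicity checked in parallel cultures by sulforhodamine B staining.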

SMILES | outcome | AC50
CC(C)(C)C(=O)CC(=O)C(F)(F)C(F)(F)C(F)(F)F | inactive | 
O=C(O)C(F)(F)C(F)(F)OC(F)(F)F | inactive | 
OCC(F)(F)C(F)(F)C(F)(F)C(F)(F)C(F)(F)C(F)(F)F | inactive | 
FC(F)(F)C(F)(F)C(F)(F)C(F)(F)C(F)(F)C(F)(F)C(F)(F)Br | inactive | 
C=C(C)C(=O)OCC(F)(F)C(F)(F)C(F)(F)F | inactive | 
OCC(F)(F)C(F)(F)C(F)(F)C(F)(F)C(F)(F)C(F)F | inactive | 
C=CC(F)(F)C(F)(F)C(F)(F)C(F)(F)C(F)(F)C(F)(F)C(F)(F)C(F)(F)F | inactive | 
Cc1ccc(S(=O)(=O)OCC(F)(F)C(F)(F)C(F)(F)C(F)(F)C(F)(F)C(F)F)cc1 | inactive | 
N=C(N)C(F)(F)C(F)(F)C(F)(F)C(F)(F)C(F)(F)C(F)(F)C(F)(F)F | inactive | 
CCO[Si](CCC(F)(F)C(F)(F)C(F)(F)C(F)(F)C(F)(F)C(F)(F)F)(OCC)OCC | inactive | 
FC(F)(F)C(F)(F)CNCC(F)(F)C(F)(F)F | inactive | 
C=CC(=O)OCC(F)(F)C(F)(F)C(F)(F)C(F)(F)COC(=O)C=C |  | 9.07 µM (active) and 16.9 µM (active)
FC(F)(F)C(F)(F)C(F)(F)C(F)(F)C(F)(F)C(F)(F)CC1CO1 (configuration not stated) | inactive | 
OCCCC(F)(F)C(F)(F)C(F)(F)F | inactive | 
O=C(Cl)C(F)(F)C(F)(F)C(F)(F)C(F)(F)C(F)(F)C(F)(F)C(F)(F)C(F)(F)F | inactive | 
O=C(O)C(F)(F)C(F)(F)C(F)(F)C(F)(F)C(F)(F)C(F)(F)C(F)(F)C(F)(F)Cl |  | 41.4 µM (active) and 40 µM (active)
FC(F)(F)C(F)(F)C(F)(F)C(F)(F)C(F)(F)CCI | inactive | 

SMILES | outcome | AC50
O=C(O)C(F)(F)C(F)(F)C(F)(F)C(F)(F)C(F)(F)C(F)(F)C(F)(F)C(F)(F)C(F)(F)C(F)F |  | 25.6 µM (active) and 17.8 µM (active)
O=P(O)(O)OCCC(F)(F)C(F)(F)C(F)(F)C(F)(F)C(F)(F)C(F)(F)F | inactive | 
FC(F)(Br)C(F)(F)C(F)(F)C(F)(F)C(F)(F)C(F)(F)Br | inactive | 
OCC(F)(F)C(F)(F)C(F)(F)F | inactive | 
O=C(O)C(F)(F)C(F)(F)C(F)(F)C(F)(F)C(F)(F)C(F)(F)C(F)(F)C(F)(F)C(F)(F)C(F)(F)C(F)(F)C(F)(F)F | inactive | 
O=S(=O)(OCC(F)F)C(F)(F)F | inactive | 
FC(F)(F)C(F)(F)C(F)(F)CI | inactive | 
FC(F)(I)C(F)(F)C(F)(F)C(F)(F)I |  | 45.7 µM (active) and 47.8 µM (active) and 51.6 µM (active)
FC(F)(F)C(F)(F)C(F)(F)C(F)(F)C(F)(F)C(F)(F)C(F)(F)I | inactive | 
OCCCC(F)(F)C(F)(F)C(F)(F)C(F)(F)C(F)(F)C(F)(F)C(F)(F)F |  | 23.7 µM (active) and 34 µM (active)
COC(=O)CCC(F)(F)C(F)(F)C(F)(F)C(F)(F)F | inactive | 
OCC(F)(F)C(F)(F)C(F)(F)C(F)F | inactive | 
FC1CC(F)(F)C(F)(F)C1(F)F (configuration not stated) | inactive | 
O=C(O)C(F)(F)C(F)(F)C(F)(F)C(F)(F)F | inactive | 
O=S(=O)(O)C(F)(F)C(F)(F)C(F)(F)C(F)(F)C(F)(F)C(F)(F)C(F)(F)F | inactive | 
O=C(CC(=O)C(F)(F)C(F)(F)F)C(F)(F)F | inactive | 

read-out: Interleukin-8 (IL8), CXCL8 (gene 3576); experiment: BSK_MyoF_IL8: BioMAP Diversity Plus: MyoF Assay for Interleukin-8 (IL8) Biomarker Activity (AID 2284261); settings: primary human lung fibroblasts
Procedure, shortened: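 DMSO-normalised, upward-fitted IL-8 ELISA signal; human lung fibroblasts, 24 h chemical treatment.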

SMILES | outcome | AC50
CC(C)(C)C(=O)CC(=O)C(F)(F)C(F)(F)C(F)(F)F | inactive | 
O=C(O)C(F)(F)C(F)(F)OC(F)(F)F | inactive | 
OCC(F)(F)C(F)(F)C(F)(F)C(F)(F)C(F)(F)C(F)(F)F | inactive | 
FC(F)(F)C(F)(F)C(F)(F)C(F)(F)C(F)(F)C(F)(F)C(F)(F)Br | inactive | 
C=C(C)C(=O)OCC(F)(F)C(F)(F)C(F)(F)F | inactive | 
OCC(F)(F)C(F)(F)C(F)(F)C(F)(F)C(F)(F)C(F)F | inactive | 
C=CC(F)(F)C(F)(F)C(F)(F)C(F)(F)C(F)(F)C(F)(F)C(F)(F)C(F)(F)F | inactive | 
Cc1ccc(S(=O)(=O)OCC(F)(F)C(F)(F)C(F)(F)C(F)(F)C(F)(F)C(F)F)cc1 | inactive | 
N=C(N)C(F)(F)C(F)(F)C(F)(F)C(F)(F)C(F)(F)C(F)(F)C(F)(F)F | inactive | 
CCO[Si](CCC(F)(F)C(F)(F)C(F)(F)C(F)(F)C(F)(F)C(F)(F)F)(OCC)OCC | inactive | 
FC(F)(F)C(F)(F)CNCC(F)(F)C(F)(F)F | inactive | 
C=CC(=O)OCC(F)(F)C(F)(F)C(F)(F)C(F)(F)COC(=O)C=C |  | 19.5 µM (active) and 13.8 µM (active)
FC(F)(F)C(F)(F)C(F)(F)C(F)(F)C(F)(F)C(F)(F)CC1CO1 (configuration not stated) | inactive | 
OCCCC(F)(F)C(F)(F)C(F)(F)F | inactive | 
O=C(Cl)C(F)(F)C(F)(F)C(F)(F)C(F)(F)C(F)(F)C(F)(F)C(F)(F)C(F)(F)F | inactive | 
O=C(O)C(F)(F)C(F)(F)C(F)(F)C(F)(F)C(F)(F)C(F)(F)C(F)(F)C(F)(F)Cl | inactive | 
FC(F)(F)C(F)(F)C(F)(F)C(F)(F)C(F)(F)CCI | inactive | 

SMILES | outcome | AC50
O=C(O)C(F)(F)C(F)(F)C(F)(F)C(F)(F)C(F)(F)C(F)(F)C(F)(F)C(F)(F)C(F)(F)C(F)F | inactive | 
O=P(O)(O)OCCC(F)(F)C(F)(F)C(F)(F)C(F)(F)C(F)(F)C(F)(F)F | inactive | 
FC(F)(Br)C(F)(F)C(F)(F)C(F)(F)C(F)(F)C(F)(F)Br | inactive | 
OCC(F)(F)C(F)(F)C(F)(F)F | inactive | 
O=C(O)C(F)(F)C(F)(F)C(F)(F)C(F)(F)C(F)(F)C(F)(F)C(F)(F)C(F)(F)C(F)(F)C(F)(F)C(F)(F)C(F)(F)F | inactive | 
O=S(=O)(OCC(F)F)C(F)(F)F | inactive | 
FC(F)(F)C(F)(F)C(F)(F)CI | inactive | 
FC(F)(I)C(F)(F)C(F)(F)C(F)(F)I |  | 57.5 µM (active) and 48 µM (active) and 48.5 µM (active)
FC(F)(F)C(F)(F)C(F)(F)C(F)(F)C(F)(F)C(F)(F)C(F)(F)I | inactive | 
OCCCC(F)(F)C(F)(F)C(F)(F)C(F)(F)C(F)(F)C(F)(F)C(F)(F)F | inactive | 58.5 µM (active)
COC(=O)CCC(F)(F)C(F)(F)C(F)(F)C(F)(F)F | inactive | 
OCC(F)(F)C(F)(F)C(F)(F)C(F)F | inactive | 
FC1CC(F)(F)C(F)(F)C1(F)F (configuration not stated) | inactive | 
O=C(O)C(F)(F)C(F)(F)C(F)(F)C(F)(F)F | inactive | 
O=S(=O)(O)C(F)(F)C(F)(F)C(F)(F)C(F)(F)C(F)(F)C(F)(F)C(F)(F)F | inactive | 
O=C(CC(=O)C(F)(F)C(F)(F)F)C(F)(F)F | inactive | 
